# Counter-ions that a name gives are not always drawn.
# Biological target: PARP1 L713F-nLuc biosensor (HCT116) (UniProt P09874)
# Experiment: PARP1 L713F-nLuc/akaLuc ratio relative to DMSO control (biosensor stabilization) (fold change); higher = more PARP1 biosensor stabilization (target engagement / stabilizer), active = hit call of the paper
# Conditions: stock concentration (mM; final µM = stock mM x 1): 10; 24 h;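 active = log2 fold change beyond 2 SD from the library mean after excluding viability outliers; inactive = within 2 SD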
# Chain of PARP1 L713F-nLuc biosensor (HCT116) (P09874 whole entry L713F, looked up): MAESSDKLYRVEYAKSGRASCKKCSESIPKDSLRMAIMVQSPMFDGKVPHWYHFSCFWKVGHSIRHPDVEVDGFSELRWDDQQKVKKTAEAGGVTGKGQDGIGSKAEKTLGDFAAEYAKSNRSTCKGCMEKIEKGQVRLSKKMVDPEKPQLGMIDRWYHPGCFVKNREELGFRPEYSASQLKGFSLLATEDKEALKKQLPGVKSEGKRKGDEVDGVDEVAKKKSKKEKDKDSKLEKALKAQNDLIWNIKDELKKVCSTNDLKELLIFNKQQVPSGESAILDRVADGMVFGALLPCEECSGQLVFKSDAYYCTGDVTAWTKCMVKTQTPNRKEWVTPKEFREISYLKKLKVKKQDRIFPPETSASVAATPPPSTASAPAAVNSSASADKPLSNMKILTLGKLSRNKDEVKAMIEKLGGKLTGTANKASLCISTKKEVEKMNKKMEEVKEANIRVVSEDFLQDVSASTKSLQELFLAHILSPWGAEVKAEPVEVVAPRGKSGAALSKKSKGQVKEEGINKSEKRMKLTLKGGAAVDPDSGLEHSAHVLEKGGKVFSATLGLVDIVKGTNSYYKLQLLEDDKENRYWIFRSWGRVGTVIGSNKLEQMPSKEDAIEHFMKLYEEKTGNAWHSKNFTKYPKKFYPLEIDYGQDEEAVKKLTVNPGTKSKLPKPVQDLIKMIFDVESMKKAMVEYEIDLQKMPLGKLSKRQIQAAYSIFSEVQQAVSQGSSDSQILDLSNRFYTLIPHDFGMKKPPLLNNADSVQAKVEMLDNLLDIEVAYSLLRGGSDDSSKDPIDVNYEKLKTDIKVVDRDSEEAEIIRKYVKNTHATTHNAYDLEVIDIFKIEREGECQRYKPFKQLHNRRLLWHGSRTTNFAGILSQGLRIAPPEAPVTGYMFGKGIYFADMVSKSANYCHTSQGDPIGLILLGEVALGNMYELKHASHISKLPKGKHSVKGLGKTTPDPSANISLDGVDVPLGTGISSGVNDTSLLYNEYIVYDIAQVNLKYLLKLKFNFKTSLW
row,SMILES,PARP1 L713F-nLuc/akaLuc ratio
1,O=C(NN=Cc1c(O)ccc2ccccc12)c1ccncc1,0.653 (inactive)
2,O=C1/C(=C/c2ccc(O)c(Br)c2)CCC/C1=C\c1ccc(O)c(Br)c1 [Histone Acetyltransferase Inhibitor II],2.06 (inactive)
3,CNC(=O)c1nnc(NC(=O)C2CC2)cc1Nc1cccc(-c2ncn(C)n2)c1OC [Deucravacitinib],0.748 (inactive)
4,Cn1cc(C(=O)Nc2ccc([C@@H]3C[C@H]3NCC3CC3)cc2)cn1,0.949 (inactive)
5,O=c1[nH]c(=S)[nH]c(-c2ccccc2)c1Cc1c(O)ccc2ccccc12 [Cambinol],0.684 (inactive)
6,O=C1CN2Cc3c(ccc(Cl)c3Cl)N=C2N1 [Anagrelide HCl],0.856 (inactive)
7,CNCc1ccc(-c2cc3cc(F)cc(C(N)=O)c3o2)cc1 [Mefuparib (hydrochloride)],10.5 (active)
8,"CC[C@H](CO)Nc1nc(NCc2ccccc2)c2ncn(C(C)C)c2n1 [Roscovitine (Seliciclib,CYC202)]",0.975 (inactive)
9,N[C@H]1CC[C@H](N[C@@H]2C[C@H]2c2ccccc2)CC1 [Iadademstat (dihydrochloride)],1.06 (inactive)
10,CCS(=O)(=O)N1CC(CC#N)(n2cc(-c3ncnc4[nH]ccc34)cn2)C1,0.444 (inactive)
11,CCOc1ccn(-c2ccc(F)cc2)c(=O)c1C(=O)Nc1ccc(Oc2ccnc(N)c2Cl)c(F)c1,1 (inactive)
12,Cc1ncc(F)c(Nc2n[nH]c3c2CN(C(=O)N2C[C@@H](C)N(CC4CCOCC4)C[C@@H]2C)C3(C)C)n1,1.25 (inactive)
13,O=c1[nH]nc2c3c(cccc13)N=C(CN1Cc3ccccc3C1)N2,8.18 (active)
14,Cc1nc(-c2cccnc2)sc1C(=O)Nc1ccccc1-c1cn2c(CN3CCOCC3)csc2n1,0.883 (inactive)
15,COCC(=O)Nc1cc(Sc2ccccc2)ccc1N=C(NC(=O)OC)NC(=O)OC [Febantel],1.6 (inactive)
16,"C[C@H](Nc1ncnc2nc[nH]c12)c1cc2cccc(Cl)c2c(=O)n1-c1ccccc1 [Duvelisib (IPI-145, INK1197)]",0.838 (inactive)
17,O=C(Nc1cc(Cl)cc(Cl)c1)Nc1cc(Cl)cc(Cl)c1,1.29 (inactive)

row,SMILES,PARP1 L713F-nLuc/akaLuc ratio
1,CNS(=O)(=O)Nc1nccc(Cc2c(C)c3ccc(Oc4ncccn4)cc3oc2=O)c1F,0.435 (inactive)
2,O=C(O)C1=CC(=C(c2ccc(O)c(C(=O)O)c2)c2ccc(O)c(C(=O)O)c2)C=CC1=O [Aurintricarboxylic acid],0.68 (inactive)
3,"C=CC(=O)N1C[C@@H](Nc2ncnc3[nH]ccc23)CC[C@H]1C [(2R,5S)-Ritlecitinib]",1.05 (inactive)
4,Cc1ccc(NC(=O)c2ccc(CN3CCN(C)CC3)cc2)cc1Nc1nc(-c2cccnc2)cs1 [Masitinib (AB1010)],0.851 (inactive)
5,COc1ccc(C(=O)C2CCN(CC(=O)N(Cc3nc4c(c(=O)[nH]3)COCC4)CC3CC3)CC2)cc1,1.01 (inactive)
6,NC1(c2ccc(-c3nc4ccn5c(=O)[nH]nc5c4cc3-c3ccccc3)cc2)CCC1,0.79 (inactive)
7,COc1ccc2c(c1)c(C(=O)Nc1cc(C(=O)OC(C)(C)C)ccc1F)cn2C(C)=O,0.714 (inactive)
8,"O=c1[nH]ccc2c(O)cccc12 [1,5-Isoquinolinediol]",2.7 (active)
9,COC(=O)c1cccc(NC(=O)NC2CCN(c3ccnc(Nc4ccc(F)cc4)n3)C2)c1 (stereo not drawn),1.07 (inactive)
10,O=C(O)c1cnn(-c2nc3cc(OC(F)(F)F)c(Cl)cc3[nH]2)c1,0.757 (inactive)
11,CN(C)C(=O)c1ccc(S(=O)(=O)c2ccc(NC(=O)[C@@](C)(O)C(F)(F)F)c(Cl)c2)cc1,1.12 (inactive)
12,O=C(NCCCN1CCCC1)c1cncc(-c2ccccc2N2CCN(CCc3c[nH]c4ccccc34)CC2)c1,0.537 (inactive)
13,CC(C)c1c(-c2ccccc2)nc2c(C#N)c[nH]n2c1=O,0.786 (inactive)
14,O=C(c1cc(Cn2c(=O)[nH]c(=O)c3c(F)cccc32)ccc1F)N1CCN(c2ncccn2)CC1 [Senaparib],3.98 (active)
15,CCCOc1ccn2c(C(C)=O)cc(-c3cccc(OC)c3)c2c1,1.56 (inactive)
16,COc1cc(-c2cn(C)c(=O)c3cnccc23)cc(OC)c1CN1CCN(CCCCCOc2cc(-c3scnc3C)ccc2CNC(=O)[C@@H]2C[C@@H](O)CN2C(=O)[C@@H](NC(=O)C2(F)CC2)C(C)(C)C)CC1,0.634 (inactive)
